Measurements from PubChem BioAssay AID1851 (National Center for Advancing Translational Sciences (NCATS), 2009).
In all, about 16,000 compounds went through this assay and about 4,000 (25%) were called active. Inconclusive results (about 26%) are left out. Only a sample is shown. Values without a mark were called inactive. Calls come from the whole dose curve; as a rule, active = well fitted curve in the direction sought with a large enough effect; inconclusive = small, poorly fitted or top-dose-only effect, or effect the other way; inactive = no such curve, though single readings can be large or run the other way.

Each compound was assayed against Cytochrome P450 2C9 (Homo sapiens) (UniProt P11712) (assay: Cytochrome panel assay with activity outcomes). Settings: recombinant CYP, pro-luciferin dealkylation, luminescence, p450-cyp2c9; series mostly up to 57.1 µM.
% is set by controls: 0 for no effect and ±100 for the full control effect.

Sequence of Cytochrome P450 2C9 (Homo sapiens) (P11712 whole entry, looked up): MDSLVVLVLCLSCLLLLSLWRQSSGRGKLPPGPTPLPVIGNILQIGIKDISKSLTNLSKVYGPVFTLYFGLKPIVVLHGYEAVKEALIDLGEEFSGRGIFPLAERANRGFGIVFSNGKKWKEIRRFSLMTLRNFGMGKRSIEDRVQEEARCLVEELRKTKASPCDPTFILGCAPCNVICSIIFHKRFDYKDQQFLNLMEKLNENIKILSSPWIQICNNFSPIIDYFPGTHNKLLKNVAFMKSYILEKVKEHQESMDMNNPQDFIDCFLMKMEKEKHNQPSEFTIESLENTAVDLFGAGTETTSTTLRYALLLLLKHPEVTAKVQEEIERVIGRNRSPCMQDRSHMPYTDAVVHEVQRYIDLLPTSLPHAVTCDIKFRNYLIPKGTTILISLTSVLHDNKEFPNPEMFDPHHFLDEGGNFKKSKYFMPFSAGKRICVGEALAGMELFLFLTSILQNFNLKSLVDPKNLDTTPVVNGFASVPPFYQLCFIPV

Structure (SMILES)	AC50	activity, negative = inhibition
CN(C)CC/C=C1\c2ccccc2CSc2ccccc21	inactive	
CO[C@@H]1COC(=O)CC=C[C@@H](C)[C@@H]2C=C[C@H](O)[C@@H](COC(=O)[C@H](C)NC(=O)CC=C[C@H]1C)O2		-4.45% [at 11.4 µM]
CO[C@H]1[C@@H](OC(N)=O)[C@H](O)[C@@H](Oc2ccc3c(O)c(NC(=O)c4ccc(O)c(CC=C(C)C)c4)c(=O)oc3c2C)OC1(C)C		-30% [at 25.6 µM]
COc1cccc(Cn2c(=O)cnc3cnc(OC)nc32)c1	inactive	
NCCCCC(=O)O	inactive	
CCCC(=O)Nc1ccc(C(=O)/C=C/c2ccc(SC)cc2)cc1	1.78 µM (active)	
CCOC(=O)N1CCC(NC(=O)CS(=O)(=O)Cc2nc(-c3cccc(OC)c3)oc2C)CC1	25.1 µM (active)	
O=C1OCC(c2ccccc2)=C1c1ccc(S(=O)(=O)N2CCOCC2)s1	12.6 µM (active)	
CCN(CC)c1ccc(N2C(=O)/C(=C/c3cccnc3)SC2=S)cc1	inactive	
OCCN=c1cc(-c2ccccc2)oc2ccc(Cl)cc12	2 µM (active)	
CC(=O)OC[C@@H]1O[C@H](C/C=N\O[C@@H]2O[C@H](COC(C)=O)[C@@H](OC(C)=O)[C@H](OC(C)=O)[C@H]2OC(C)=O)C=C[C@@H]1OC(C)=O		4.96% [at 11.4 µM]
COC(=O)[C@H]1C[C@@H]1[C@H](NC(=O)OCc1ccccc1)c1ccccc1	15.8 µM (active)	
CCOC(=O)N1CCC(NC(=O)CCC(=O)N2CC(C)Oc3ccc(C)cc32)CC1 (stereo unspecified)	inactive	
Cc1cc(C)cc(C(=O)N(NC(=O)Nc2ccc(Cl)cc2)C(C)(C)C)c1	5.01 µM (active)	
CCc1cc2c(nc1CC)CCN(CC/C(C)=N/OC[C@@H](O)COCc1ccco1)C2		17.1% [at 11.4 µM]
CC(C)(C)c1cc2cccnc2n1Cc1ccccc1	inactive	
O=C(c1csnn1)N1CCC2(CCCN(c3ccccc3)C2)CC1	7.94 µM (active)	
NC(N)=NN=Cc1c(Cl)cccc1Cl	inactive	
Cc1cc(C(=O)NNC(=S)NC(C)c2ccccc2)c2ccccc2n1 (stereo unspecified)	3.16 µM (active)	

Structure (SMILES)	AC50	activity, negative = inhibition
O=C(O)[C@H]1[C@H](C(=O)O)[C@H](C(=O)O)C[C@@H]1C(=O)O		7.74% [at 11.4 µM]
CN1CCCC[C@@H]1CCN1c2ccccc2Sc2ccc(S(C)=O)cc21 (stereo partly specified)	inactive	
C[C@@H](C(=O)NCc1cccc2ccccc12)[C@H]1C[C@]1(C)[C@H](NC(=O)OCc1ccccc1)c1ccccc1	3.16 µM (active)	
C#CCCCO/N=C1/C[C@@H](O)[C@@H](O)[C@@H]2[C@@H]3C(=O)N(C4CCCCC4)C(=O)[C@H]3CC[C@H]12		6.11% [at 11.4 µM]
Cc1onc(C(=O)/C=C/N(C)C)c1C(=O)Nc1nccs1	inactive	
CCCOc1ccccc1-c1nc2n[nH]nc2c(=O)[nH]1	inactive	
CN(C)C(=O)c1ccc(-c2ccc3ncnc(NCc4ccccc4)c3c2)cc1		13.4% [at 2.29 µM]
Cn1c(=O)c2c(nc(NCCNc3nc4c(c(=O)n(C)c(=O)n4C)n3C)n2C)n(C)c1=O		3.94% [at 11.4 µM]
NCCCc1ccc2oc3ccccc3c2c1		-10.6% [at 11.4 µM]
CN1CCN(C2=Nc3ccccc3Oc3ccc(Cl)cc32)CC1	inactive	
COc1cc(N)c(Cl)cc1C(=O)CCC1CCN(CCNS(C)(=O)=O)CC1	0.251 µM (active)	
c1ccc(-c2nnn(CCN3CCCCC3)n2)cc1		3.45% [at 11.4 µM]
Cc1cccc2cc(CN(Cc3ccccc3)C(=O)c3cccc(F)c3)c(Cl)nc12	2.24 µM (active)	
COc1cc(NC(=O)Cc2c(C(=O)O)[nH]c3ccccc23)cc(OC)c1OC	12.6 µM (active)	
c1csc(CNCCCN2CCOCC2)c1	inactive	
O=C(O)CN(CCN(CC(=O)O)CC(=O)O)CC(=O)O.[Cu]		4.98% [at 11.4 µM]
Nc1nc(SCc2ccccc2[N+](=O)[O-])c2[nH]cnc2n1		-28.6% [at 11.4 µM]
CC1=NCC[N@@+]1(CCc1ccccc1)Cc1ccccc1		-1.38% [at 11.4 µM]
Cc1ccc(/C=C/c2ccc(=O)n(Cc3ccc(Cl)cc3Cl)n2)cc1	3.16 µM (active)	

Structure (SMILES)	AC50	activity, negative = inhibition
NC(=O)C[C@H](NC(=O)Cc1ccc(O)cc1O)C(=O)O	inactive	
O=C1c2ccccc2C(=O)N1C[C@]1(C(=O)O)NCCS1(=O)=O		-4.49% [at 11.4 µM]
CCOc1ccc(C(=O)Nc2cccc(-c3cc4ccccc4oc3=O)c2)cc1[N+](=O)[O-]	1.41 µM (active)	
COc1ccc(CCN(C(=O)C(F)(F)F)C(C(=O)NC2CCCC2)c2cccs2)cc1 (stereo unspecified)	3.16 µM (active)	
Cc1ccc(SCc2[nH]nc3c2C(C(C)C)C(C#N)=C(N)O3)cc1 (stereo unspecified)	7.08 µM (active)	
Cn1c(=O)c2[nH]c([C@@H]3CC(=O)C[C@H](c4nc5c([nH]4)c(=O)n(C)c(=O)n5C)N3)nc2n(C)c1=O		2.38% [at 11.4 µM]
Cc1ccc(S(=O)(=O)N[C@H]2COC(=O)[C@H](C)COC(=O)[C@H](C)NC(=O)C/C=C\[C@H]2C)cc1		2.34% [at 11.4 µM]
COc1ccc(-c2nnn(CC(=O)NCCc3c[nH]c4ccccc34)n2)cc1OC	4.47 µM (active)	
COc1cccc(Cn2c(=O)c(-c3cccs3)nc3cnc(OC)nc32)c1	3.16 µM (active)	
NS(=O)(=O)c1ccc(N=Nc2c(O)c(C(=O)O)cc3ccccc23)cc1		-28.9% [at 11.4 µM]
c1ccc2sc(SCSc3nc4ccccc4s3)nc2c1		-1.3% [at 11.4 µM]
Cc1ccc(/C(C#N)=C/c2cccc([N+](=O)[O-])c2)cc1		-10.5% [at 11.4 µM]
NCC[C@H](N)C(=O)O		0.553% [at 11.4 µM]
C[C@@]12CCC(=O)C=C1CC[C@H]1[C@@H]2[C@@H](O)C[C@]2(C)[C@@H]1CC[C@@]2(O)C(=O)CO		-3.75% [at 11.4 µM]
O=C1CCCC=C1[C@@H](O)COCc1ccccc1		3.8% [at 11.4 µM]
CN(C)c1ncc2ncc(=O)n(CCc3ccccc3)c2n1	6.31 µM (active)	
COc1ccc2[nH]cc(CCNc3nc(-c4ccc(N(C)C)cc4)nc4ccccc34)c2c1	0.398 µM (active)	
CC(=O)NCCNc1ncnc2ccc(-c3ccccc3C(F)(F)F)cc12		5.92% [at 2.29 µM]
